Sampled rows, rich in hits. Any-hit rate of the full collection: about 9.3%.
ELG1 genotoxic – qHTS screen for small molecules that induce genotoxicity in human embryonic kidney (HEK293T) cells expressing luciferase-tagged ELG1. HEK293T ELG1-luciferase reporter, luminescence, 16 h. Potency, µM (series often up to 46 µM), inactives show at the highest dose activity change, positive = activation, hits mostly activators. hit rate 1.3% among 330,000. AID 504466, 2011; further: % of control where 0% means no effect; nearly all actives have a fitted effect of over 60% in size
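Quantitative HTS format in 1536-well plates. HEK293T ELG1-luciferase reporter cells receive test compound and are incubated 16 hr at 37 °C, 5% CO2; ONE-Glo added, 30 min room temperature, then luminescence read.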
NPC1 prom act – qHTS Assay for NPC1 Promoter Activators | Huh7 NPC1 promoter luciferase reporter, 24 h | Potency, µM (series often up to 9.22 µM), for inactives: at the highest dose activation, hits mostly activators | hit rate 2.4% among 320,000; further: % of control where 0% means no effect; nearly all actives have a fitted effect of over 60% in size
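Readout is luciferase luminescence, reflecting NPC1 promoter activation in stably transfected Huh7 cells after 24 h compound exposure at 37 °C in reduced-serum medium with 10% FBS.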
Rab9 promoter act – qHTS Assay for Rab9 Promoter Activators; Huh7 Rab9 promoter-luciferase reporter, luminescence, 24 h; Potency, µM (titrated, usually from 9.22 µM), for inactives: at the top dose activation, negative = inhibition, hits mostly activators; hit rate 2.8% among 320,000; further: % of control where 0% means no effect; nearly all actives have a fitted effect of over 60% in size
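Cells were plated at 1500 per well in reduced-serum medium with 10% FBS and left 2 h. Compound in DMSO was then added for 24 h at 37 °C. Reporter signal was read by luminescence after 10 min with luciferase detection reagent.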
ELG1 DNA repair – qHTS screen for small molecules that inhibit ELG1-dependent DNA repair in human embryonic kidney (HEK293T) cells expressing luciferase-tagged ELG1 | AID 504467, 2011 | hit rate 2.3% among 330,000 | Potency, µM (doses to about 46.1 µM), for the others: at the top dose activity change, negative = inhibition, hits mostly inhibitors | HEK293T ELG1-luciferase reporter, luminescence, 16 h; DNA damage induced by 5-fluorouridine; further: on the % scale 0 is the no-effect control and ±100 the full control effect; nearly all actives have a fitted effect of over 55% in size
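Quantitative HTS, concentration-response format. 2,000 cells/well co-treated with 5-fluorouridine and compound, 16 hr in 5% CO2 at 37 °C; ONE-Glo luminescence read after 30 min.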
FLuc modulator – qHTS profiling assay for firefly luciferase inhibitor/activator using purifed enzyme and Km concentrations of substrates (counterscreen for miR-21 project). Luciferin 4-monooxygenase (Photinus pyralis), P08659. purified FLuc, Km substrates, luminescence inhibition. Potency, µM (series often up to 57.5 µM), for inactives: top-dose activity change, negative = inhibition, usual class: inhibitors. hit rate 6.9% among 360,000;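 further: plate controls were vehicle for no effect and reference inhibitor for full effect; nearly all actives have a fitted effect of over 55% in size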
Target sequence (P08659 whole entry, looked up): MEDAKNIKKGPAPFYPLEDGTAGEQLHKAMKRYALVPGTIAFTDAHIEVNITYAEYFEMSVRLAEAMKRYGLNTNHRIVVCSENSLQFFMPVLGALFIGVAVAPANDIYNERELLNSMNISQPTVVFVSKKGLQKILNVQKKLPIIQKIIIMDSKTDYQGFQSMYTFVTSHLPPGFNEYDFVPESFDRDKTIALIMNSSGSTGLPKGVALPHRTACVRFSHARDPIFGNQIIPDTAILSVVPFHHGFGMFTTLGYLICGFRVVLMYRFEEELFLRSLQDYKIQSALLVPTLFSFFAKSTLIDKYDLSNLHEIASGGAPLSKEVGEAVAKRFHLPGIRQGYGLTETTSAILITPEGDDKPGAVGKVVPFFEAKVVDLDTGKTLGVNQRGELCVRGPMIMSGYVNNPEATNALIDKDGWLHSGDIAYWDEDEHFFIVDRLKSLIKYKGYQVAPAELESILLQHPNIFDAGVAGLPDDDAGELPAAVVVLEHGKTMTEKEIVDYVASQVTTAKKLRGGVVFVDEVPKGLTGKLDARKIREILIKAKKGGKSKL
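Purified P. pyralis luciferase, 10 nM final, with Km-level 10 uM D-luciferin and 10 uM ATP in 50 mM Tris acetate pH 7.5, 10 mM Mg acetate, 0.01% Tween-20, 0.05% BSA; 6-point qHTS titration about 60 µM downward; luminescence read.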
SMN2 splice enh – qHTS Assay for Enhancers of SMN2 Splice Variant Expression; HEK293 SMN2-luciferase splicing reporter, luminescence, 30-36 h; Potency, µM (series often up to 46.1 µM), without a hit: at the highest dose activity change, positive = activation, actives largely listed as activators; hit rate 2.8% among 210,000; further: % of control where 0% means no effect; nearly all actives have a fitted effect of over 55% in size
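HEK293 cells carry an SMN2 minigene-luciferase reporter in which exon 7 inclusion puts luciferase in frame. Cells were seeded at 2000 cells/well, attached for 10-12 hours, then exposed to compounds for 30-36 hours at 37C before ONE-Glo luminescence.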
An asterisk follows results filed as active; ? = inconclusive; / = no result given; [ ] = remark or other dose. The call rests on the fitted dose curve; in most records, active means well fitted curve in the direction sought with a large enough effect; inconclusive means small, poorly fitted or top-dose-only effect, or another doubt; inactive means no such curve, though single readings can be large; an effect the other way counts as inactive or inconclusive. Potency means the concentration at half of the fitted maximal effect.

SMILES	ELG1 genotoxic	NPC1 prom act	Rab9 promoter act	ELG1 DNA repair	FLuc modulator	SMN2 splice enh
N#Cc1ccc(-c2csc(-c3ccno3)n2)cc1	5%	2%	-5%	0%	-14%	/
O=C(NNc1nc(=O)c2cccnc2s1)c1ccccc1O	-8%	-20%	-20%	15µM*	?	-24%
Cc1cc(C(=O)Cn2nc(C(=O)O)c3ccccc3c2=O)c(C)n1CC(F)(F)F	16%	18%	?	?	3µM*	5%
CN(C)c1ccc(/C=N/N=C/c2ccccc2O)cc1	?	0.45µM*	0.56µM*	?	0.3µM*	-44%
Clc1ccc2c(NCCNc3ccnc4cc(Cl)ccc34)ccnc2c1	/	/	/	/	/	2%[9.22 µM]
CCN(CC)c1ccc2c(c1)C(=O)N(C)C2=O	?	16%	29%	?	?	25%
Cc1ccccc1CN1CCN(C(=O)c2cc(-c3ccncc3)nc3ccccc23)CC1	16%	4%	3%	9%	-9%	/
O=C(CCl)Nc1ccc(Oc2cnc3ccccc3n2)cc1	-2%	-10%	17%	?	3%	-74%
O=C(N/N=C\c1ccc(Oc2ccccc2)cc1)c1csnn1	?	3.5µM*	2.2µM*	?	2.7µM*	16µM*
Cc1cc(C)c2nc3c(c(C(=O)O)c2c1)CCC3	0%	-3%	7%	2%	5%[2.3 µM]	13%
O=C(c1ccc(CS(=O)(=O)c2ccc(Br)cc2)o1)N1CCN(C2CCCCC2)CC1	1%	1%	-3%	9%	1%	6%
CCOC(=O)c1c(N)sc2c(OC)c(Br)ccc12	/	/	/	/	19µM*	-10%
Cn1cccc1C(=O)C(=O)Nc1ccc(Cl)cc1	?	0.79µM*	0.5µM*	?	1.9µM*	10µM*
O=C(Nc1ccccc1)Nc1ccc(F)cc1F	?	?	4.5µM*	?	12µM*	?
COc1ccc2cc(CN(CC3CCCO3)C(=O)Nc3ccccc3)c(=O)[nH]c2c1 (centres undefined)	-9%	-2%	-8%	18µM*	-12%	/
CCOc1ccc(N=C(C)c2ccccc2O)cc1	0%	1%	3%	8%	21µM*	3%
COc1ccc(-c2nn(-c3ccccc3)cc2/C=C/C(=O)OCC(=O)Nc2ccccc2C#N)cc1	?	-6%	-24%	6%	-3%	-1%
COc1ccc(OCc2cc(C(=O)N3CCCC(CO)C3)no2)c2ccccc12 (centres undefined)	?	4µM*	4µM*	?	8.5µM*	/
CCOc1ccc(C(=O)NCC(C)CN(C)C)cc1OCC (centres undefined)	-1%	-3%	-4%	21%	-2%	7%
CCN(C[C@H]1N[C@@](C)(C(=O)OC)[C@H]2C(=O)N(C)C(=O)[C@@H]12)C(=O)Nc1ccc(F)cc1	-2%	/	/	7%	/	/
Cc1ccc(C(=O)Nc2cccc(C(=O)O)c2)cc1S(=O)(=O)N1CCCC1	/	/	/	/	0.095µM*	11µM*
Cc1nc(/N=C(\N)Nc2ccccc2)nc2ccccc12	3%	?	25%	?	12µM*	24%
COc1cc2cc(C(=O)N/N=C/c3ccc(F)cc3)[nH]c2cc1OC	0%	1%	4%	?	?	/
COc1ccc(/C=C2\SC(=S)N(C(C(=O)O)c3ccccc3)C2=O)c(OC)c1 (centres undefined)	1%	-4%	-13%	?	24µM*	/
